Source: PubChem
Hits are enriched below; roughly 1.5% of the tested compounds scored in any of these assays.
TrxR1 substrate = rat thioredoxin reductase 1 substrate activity | purified TrxR1 substrate turnover, NADPH consumption readout | Potency, µM (series often up to 114 µM), for the others: at the highest dose activity change, negative = substrate turnover | hit rate 0.01% among 390,000 | AID 588456; also: potency is read from the fitted curve at half-maximal effect; nearly all actives have a fitted effect of over 50% in size
Target sequence (O89049 whole entry, looked up): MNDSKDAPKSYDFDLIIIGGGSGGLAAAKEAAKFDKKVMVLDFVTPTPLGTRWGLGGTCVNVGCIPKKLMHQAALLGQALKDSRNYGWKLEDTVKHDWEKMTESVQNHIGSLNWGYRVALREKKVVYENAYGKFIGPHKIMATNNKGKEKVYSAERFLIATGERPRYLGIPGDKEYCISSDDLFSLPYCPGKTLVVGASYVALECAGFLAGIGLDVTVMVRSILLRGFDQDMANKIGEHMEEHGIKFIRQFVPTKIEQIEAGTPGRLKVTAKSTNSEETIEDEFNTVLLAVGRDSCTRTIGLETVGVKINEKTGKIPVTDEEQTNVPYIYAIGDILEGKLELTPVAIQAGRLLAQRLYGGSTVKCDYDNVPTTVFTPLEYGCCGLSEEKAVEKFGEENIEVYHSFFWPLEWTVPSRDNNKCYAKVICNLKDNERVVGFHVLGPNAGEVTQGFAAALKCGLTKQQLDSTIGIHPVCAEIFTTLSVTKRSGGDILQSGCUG
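Rat TrxR1, dispensed at 90 nM, was prereduced with 400 uM NADPH (final) for 5 min at ~22 deg C, then incubated with compound 15 min before 400 uM selenite. A first-read NADPH fluorescence drop versus no-compound background flagged substrates.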
PI4K2A block = PI4K2A (human) kinase inhibition; hit rate 0.13% among 420,000; AID 1346378; purified PI4K2A, ADP-Glo luminescence, 1 h; hits give low values; Q9BTU6; activity change, negative = inhibition, % at 76.9 µM; in the data active = activity change below about -50%; inconclusive = mostly about -30% to -49%;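 also: -100% = wells without enzyme as full effect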
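In this quantitative HTS, ADP production by PI4K2A was quantified luminescently after 1 h at ambient temperature; 100 microM adenosine served as plate-quality control.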
FBPA coupling cs = coupling enzyme interference in Giardia aldolase counter-screen; hit rate 0.67% among 290,000; coupling enzyme system counterscreen, AmpLite Red fluorescence; AID 2472; activity change, negative = inhibition, % at 58.2 µM, hits read low; in the data active = activity change below about -30%
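Final compound at 57.5 uM, incubated 10 min at RT with coupling enzyme reagent (glyceraldehyde-3-phosphate), then 20 min with substrate and AmpLite Red detection. Fluorescence read at 525/598 nm; tests interference with the coupling assay, not aldolase inhibition.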
rTrxR1 inhibitor = blocks rat thioredoxin reductase 1; hit rate 1% among 390,000; recombinant rTrxR1, NADPH fluorescence consumption, selenite substrate; Potency, µM (top dose mostly 114 µM), inactives show at the top dose activity change, negative = inhibition, usual class: inhibitors; also: potency is read from the fitted curve at half-maximal effect; nearly all actives have a fitted effect of over 65% in size
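Rat TrxR1 (90 nM in the dispensed reagent) was pre-reduced with 400 uM NADPH for 5 min at room temperature, then incubated with compound for 15 min. After 400 uM selenite was added, NADPH fluorescence (Ex 340/Em 450 nm) was followed for 8 min.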
GALK inh = blocks human galactokinase activity. P51570. AID 1868. Purified GALK, Kinase-Glo residual ATP luminescence. Potency, µM (top dose mostly 57.5 µM), for inactives: top-dose activity change, negative = inhibition, most hits filed as inhibitors. hit rate 0.007% among 270,000; also: potency is read from the fitted curve at half-maximal effect
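The enzyme phosphorylates galactose (100 uM) using ATP (35 uM); inhibition is detected as higher residual ATP, quantified by bioluminescence after 1 h reaction at room temperature, pH 8.0.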
Giardia kill = kills Giardia lamblia. Giardia lamblia trophozoite viability. activity change, % at 7.66 µM, hits read low. hit rate 0.15% among 340,000. AID 540267; in the data active = activity change below about -80%; inconclusive = between about -30% and that limit;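 also: parasites exposed to compound for two days anaerobically before the ATP read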
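Compounds were tested on trophozoites seeded at 100 cells/well and held 48 hrs at 37 deg C anaerobically. An ATP-based luminescent kit measured the remaining live cells.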
An asterisk follows results filed as active; ? = inconclusive; . = not tested or not shown; [ ] = remark or other dose. Unless noted, calls follow the shape of the dose curve; as a rule, active = well fitted curve in the direction sought with a large enough effect; inconclusive = small, poorly fitted or top-dose-only effect, or another doubt; inactive = no such curve, though single readings can be large; an effect the other way counts as inactive or inconclusive. Unless noted, % is scaled to controls: 0 for no effect and ±100 for the full control effect.

SMILES	TrxR1 substrate	PI4K2A block	FBPA coupling cs	rTrxR1 inhibitor	GALK inh	Giardia kill
CCOC(=O)CNC=C(C(=O)OCC)C(=O)OCC	4.7%[57.1 µM]	11.9	-1.3	-3.5%[57.1 µM]	1.3%	45.9
CCCNC(=O)c1nnsc1S(=O)c1ccc(Cl)cc1 (centres undefined)	6.5%[57.1 µM]	0.7	-0.1	0.562µM*	10.8%	-1.4
Cc1cc(/C=C/c2ccnc3ccccc23)ccc1N(C)C	-10.7%	.	.	-8.3%	.	.
Cc1cn([C@H]2C[C@H](F)[C@@H](CO)O2)c(=O)[nH]c1=O	.	-2.2	.	.	.	.
O=C(/C=C/c1ccccc1)/C=C/c1ccccc1	-13.2%	35.2	-1.2	56.2µM*	-7.3%	-25.6
NS(=O)(=O)c1cc(C(=O)NN2C[C@H]3[C@H]4CCC(C4)[C@H]3C2)ccc1Cl	.	1.1	.	.	.	.
COc1ccc(OC)c(NC(=O)CCc2nc(-c3ccc(C)cc3)no2)c1	-4.1%	1.6	.	7.4%	.	.
COc1ccc2cc3c(N)c(C(=O)NCc4ccco4)sc3nc2c1	-0.7%	-56.8*	-1.8	-12.4%	-2.5%	2.3
COc1ccc(C(=O)Nc2nnc(C(C)C)s2)cc1OC	4.1%	5.1	.	79.4µM*	.	.
C/C(CCc1oc2c(Br)cc(Br)cc2c1-c1ccc(C)o1)=N\O	3.6%	1.2	-2.4	25.1µM*	-2.6%	8.0
Cc1ccc(CC(=O)Nc2ncc([N+](=O)[O-])s2)cc1	-3.8%	-4.2	8.1	-10.4%	-0.7%	-91.5*
CC(C)c1ccc(-c2nc3c([nH]2)c(=O)n(C)c(=O)n3C)cc1	36.9%[57.1 µM]	0.5	-0.8	51.1%[57.1 µM]	-1.8%	15.5
O=C1C[C@H]2C=CCc3cccc(c32)CN1Cc1cccc(F)c1	-0.1%	.	.	-19.2%	.	.
CCNC1=C(Cl)C(=O)c2ccccc2C1=O	-4.2%	-13.1	-33.0*	-12.7%	3.0%	-5.7
CCOC(=O)C=C(C(=O)OCC)C(=O)OCC	8.8%	-0.9	-1.6	3.55µM*	1.2%	-3.3
Cn1cnc([N+](=O)[O-])c1Sc1ncnc2nc[nH]c12	6.9%[57.1 µM]	-2.5	4.1	25.1µM*	1.4%	5.6
CCCC(=O)NNC(=O)CCC(=O)Nc1ccccc1Cl	2.1%	-0.3	-1.7	8.5%	-0.5%	-10.7
CCN(CC)c1ccc(/C=C(\C#N)c2ccccn2)cc1	-14.2%	-9.4	-12.0	4.0%[57.1 µM]	-0.1%	?
COc1ccc([N+](=O)[O-])cc1/C=N/NC(=O)CNC(=O)c1cccc(F)c1	-15.2%	-1.0	-16.3	-5.8%	-0.5%	-5.9
Cc1ccccc1-c1cc2c(nn1)-c1ccccc1C2=O	-8.2%	?	-39.5*	-5.2%	4.7%	-18.2
COc1ccc(S(=O)(=O)NCC(c2ccco2)S(=O)(=O)c2cccs2)cc1C (centres undefined)	2.2%[57.1 µM]	7.3	.	?	.	.
C=CCn1c(N)c(C(=O)Nc2cccc(C)c2)c2nc3ccccc3nc21	4.4%	-14.5	-33.8*	13.7%	-1.5%	-14.1
Cc1ccc(SC2=C(N(C)C)C(=O)c3ccccc3C2=O)cc1	-5.8%	-8.1	.	7.94µM*	.	-8.4
Cc1ccc(C=C2C(=O)c3ccccc3C2=O)s1	-3.1%[57.1 µM]	-53.1*	5.6	-1.8%[57.1 µM]	2.4%	-16.8
COC(=O)c1ccc(-c2noc(CN(C)CCC3CCCCO3)n2)cc1 (centres undefined)	-3.3%[57.1 µM]	-8.7	-55.3*	0.0%[57.1 µM]	-0.5%	0.1
COc1cc(SC#N)ccc1N=Cc1c(C)[nH]n(-c2ccc(C)cc2C)c1=O	-6.7%	-53.6*	1.6	-1.1%	-0.7%	-13.8
O=C(NCc1cccnc1)c1ccc([N+](=O)[O-])o1	-5.5%	-0.1	-0.8	-10.2%	-0.5%	-89.5*
CC[N+](C)(C)c1ccc(/C=C/c2ccnc3ccccc23)cc1	-2.7%	.	.	-3.3%	.	.
O=C1NC2CCCCC2C(=O)N1OS(=O)(=O)c1ccccc1 (centres undefined)	-2.4%[57.1 µM]	25.2	.	3.55µM*	.	0.4
